For 54 molecules, Potency results are on record in PubChem BioAssay AID1347073 (National Center for Advancing Translational Sciences (NCATS), 2019).

Structures are written as SMILES. About 200 (0.44%) of roughly 45,000 compounds were called active. A call without a number means that no potency is given here. Inconclusive results (about 7%) are left out. The call rests on the fitted dose curve; in most records, active means well fitted activation curve with a large enough effect; inconclusive means small, poorly fitted or top-dose-only effect; inactive means no such curve, though single readings can be large or run the other way. For the sample, actives were picked, then their nearest neighbours and some compounds at random.
Potency means the concentration at half of the fitted maximal effect.

The experiment can be described thus: qHTS of TDP-43 Inhibitors: NCGC Sytravon Library Screen. Further: nearly all actives have a fitted effect of over 55% in size. As to conditions: yeast TDP-43 toxicity rescue, BacTiter-Glo growth, 24 h; series mostly up to 46.1 µM. From the text: The goal of this project is to identify new chemical probes capable of reversing the toxicity associated with TDP-43 which is associated with frontotemporal lobar degeneration and amyotrophic lateral sclerosis. These compounds will provide a complementary approach to deciphering the tangled mechanisms of toxicity and protection that we have uncovered through genome-wide genetic screens and are beginning to uncover in a large-scale proteomics analysis with mass spectroscopy. To this end, a miniaturized assay was developed to be screened against the Molecular Libraries Small Molecule Repository (MLSMR) to discover TDP-43 inhibitors. Please note that in the set-up this yeast-based assay compounds that inhibit as TDP-43, have a read-out as activators. NIH Chemical Genomics Center [NCGC] NIH Molecular Libraries Probe Centers Network [MLPCN] Assay Submitter (PI): Susan Lindquist, Whitehead Institute/MIT MLPCN Grant: R21 NS060957
Dispense 2.5 microL yeast galactose medium per 1536-well plate, pin compound, dispense 2.5 microL TDP-43 expressing yeast in galactose medium at OD600=0.02 (pregrown in raffinose medium to mid-log phase) per well, incubate for 24 hr at 30 deg C, and cell growth will be measured using 5 microL of Bactiter/Glo reagent to entire plate and read using Luminescence Protocol in ViewLux.
Background: In qHTS, concentration-response curves come from the screen itself.
For `COc1ccc(S(=O)(=O)N2CCOCC2)cc1NC(=O)CSc1nnc(NC2CC2)s1`, the Potency entry was “inactive”. With `CC(CN1CCC(n2nccc2NC(=O)C2CCCC2)CC1)c1ccccc1` (centres undefined) the entry was “inactive”.

Turning to `CCn1c(CSc2nc(C)cc(C)n2)nnc1SCC(N)=O`, the Potency entry was “inactive”. With `O=C(C1CCN(S(=O)(=O)c2ccc(Br)s2)CC1)N1CCN(C2CCCCC2)CC1` the entry was “inactive”; with `COC(=O)c1ccc(CN2CCC(CO)(Cc3ccc(OC)cc3)CC2)cc1`, “inactive”; with `O=C(CCn1c(=O)c2sccc2n(Cc2ccc(F)cc2)c1=O)NCc1ccc2c(c1)OCO2`, “inactive”. With `COc1ccc2cc(S(=O)(=O)Nc3ccccn3)ccc2c1`, the Potency entry was “inactive”. For `CCn1cc(C(=O)NCC(=O)NC(C)(C)CO)c(=O)c2cc3c(cc21)OCO3` the value was “inactive”; for `CC(C)=CCN1CCN(Cc2ccc(Oc3ncccn3)cc2)CC1CCO` (centres undefined), “inactive”. In the case of `COc1ccc(-c2n[nH]c(C)c2-c2ccccc2OC)c(O)c1`, the Potency result was “inactive”. With `N/C(=N\OC(=O)c1ccc2c(c1)OCO2)c1ccc(Br)cc1` the figure was 3.55 µM (active); with `O=C(C1CCN(Cc2ccc(Cl)cc2)CC1)N1CCN(Cc2ccc3c(c2)OCO3)CC1`, “inactive”; with `CC(C)(C)c1nnc2sc(SCC(O)=C(C#N)c3nc4ccccc4[nH]3)nn2c1=O`, “inactive”.

Turning to `S=C(Nc1ccc(Br)cc1Cl)NC1CCN(Cc2ccccc2)CC1`, the Potency result is “inactive”. With `O=C(Nc1ccc(F)cc1)N1CCN(c2ccc(F)cc2)CC1` the entry was “inactive”; with `CC(=O)N1CCN(C(=O)C2(NC(=O)Nc3ccc(C)cc3)CCCCC2)CC1`, “inactive”. `COc1ccc(C(=O)Nc2ccc(N3CCC(C)CC3)cc2)cc1Br`: the Potency entry was “inactive”. With `COCCCNC(=O)c1ccc(-c2c(C)noc2C)c2ccoc12` the entry was “inactive”. With `Cc1ccc(C)c(NC(=O)CN(C)C(=O)COc2ccc3ccccc3c2)c1` the entry was “inactive”; with `O=C(CCc1c[nH]c2ccccc12)NCCOc1ccccc1`, “inactive”; with `CC(Oc1ccccc1F)C(=O)NN` (centres undefined), “inactive”. For `CC(C(=O)Nc1ccc(F)c(F)c1F)N1CCCCCC1` (centres undefined) the value was “inactive”; for `Cc1cc(C)cc(NC(=O)CSc2ccccc2)c1`, “inactive”; for `Nn1c(SCC(=O)Nc2ccc3c(c2)CCC3)nnc1C1CC1`, “inactive”.

On to `CN(Cc1nc2ccccc2s1)C(=O)c1ccc(F)cc1`, for which the Potency entry was “inactive”. Take `Nc1nc(SCC(=O)NN(c2ccccc2)c2ccccc2)n[nH]1`: the Potency entry is “inactive”. Take `CCc1cc(-c2nnc(SCC(=O)NC3CC3)n2C)cs1`: the Potency entry is “inactive”. With `O=C(c1ccc(F)cc1)N1CCC(n2nnc3ccccc32)CC1` the entry was “inactive”; with `CCN(CC(=O)NC(C)C)C(=O)c1cc(S(=O)(=O)N2CCCCC2)ccc1N1CCCCC1`, “inactive”. For `O=c1[nH]oc(O)c1-c1ncc(C(F)(F)F)cc1Cl` the value was “inactive”; for `CN(CC(=O)NC(=O)Nc1ccccc1F)Cc1ccccc1`, “inactive”.

As to `COc1ccc(NC(=O)C2Cc3c(-c4ccc(Cl)cc4)ccnc3O2)cc1` (centres undefined), the Potency was 20 µM (active). As to `Cc1cc(C)cc(N(CC(=O)NCCSCc2ccco2)S(C)(=O)=O)c1`, the Potency result is “inactive”. For `O=C(CN1C(=O)NC2(CCCCCC2)C1=O)Nc1ccc([N+](=O)[O-])cc1` the value was “inactive”; for `COc1ccc(N2CCN(C(=O)C3CCN(C(=O)c4ccccc4Cl)CC3)CC2)cc1`, “inactive”. With `O=C(Nc1ccccc1)/C(=C\c1ccco1)NC(=O)c1ccco1` the entry was “inactive”; with `N#Cc1ccccc1NC(=O)c1ccc2c(c1)OCO2`, “inactive”; with `CC(=O)C1=C(C)NC2=C(C(=O)CC(C)(C)C2)C1C` (centres undefined), “inactive”. For the molecule `COc1ccc(-c2[nH]ncc2CN(C)Cc2cc(C)[nH]n2)c(F)c1`, the Potency result is “inactive”. `CCOc1ccccc1Oc1cn[nH]c1-c1ccc(OC)cc1O`: the Potency was 15.8 µM (active).

As to `Cc1ccc(SCC(=O)NNC(=O)c2ccc(S(C)(=O)=O)cc2)cc1`, the Potency result is “inactive”. Consider `COc1ccc(NC(=O)C2(C)Cc3c(-c4cccc(NC(C)=O)c4)ccnc3O2)cc1` (centres undefined), for which the Potency result was “inactive”. `O=C(O)C(F)(F)C(NCc1ccccc1)c1ccccc1` (centres undefined): the Potency result was “inactive”.

As to `CN(C)c1ccnc(Nc2ccc(F)cc2)c1C#N`, the Potency result was “inactive”. With `Cc1ccc(OCc2n[nH]c(=S)n2-c2ccc(C)cc2)cc1` the entry was “inactive”. With `Cc1ccc(NC(=O)CSc2nnc(CNC(=O)c3ccccc3F)o2)cc1` the entry was “inactive”. For `Cc1ccc(/C=N/NC(=O)CN2CCN(Cc3ccccc3)CC2)s1` the value was “inactive”; for `Oc1ccccc1C=NC1CCCCC1N=Cc1ccccc1O` (centres undefined), “inactive”. `CC(C)(C)NC(=O)C(=O)NN=C1CCCCCCC1`: the Potency result is “inactive”.

In the case of `COc1ccc(C(C(=O)NC2CCCC2)N(CCCO)C(=O)Cn2nnc(-c3ccc(C)o3)n2)cc1` (centres undefined), the Potency entry was “inactive”.

On to `O=[N+]([O-])c1ccc(N2CCN(c3ccc(O)cc3)CC2)c(Cl)c1`, for which the Potency is 12.6 µM (active). On to `Cc1nc2c(OCc3cccc(Cl)c3)cccn2c1N(C)CC1CC1`, for which the Potency result was “inactive”. Consider `Cc1nn(-c2ccccc2)c2c1C(c1cccc([N+](=O)[O-])c1)N(c1ccccc1)C(=O)N2` (centres undefined), for which the Potency entry was “inactive”. Consider `O=C1NC(c2ccc(-c3ccccc3[N+](=O)[O-])o2)C(C(=O)c2ccc(Cl)cc2)C(O)(C(F)(F)F)N1` (centres undefined), for which the Potency entry is “inactive”.
